In PubChem BioAssay:
Active and inactive are the calls of the source.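 How the source made its calls: active means viability loss from added drug above about 55%, and viability with drug at most 40%, in both replicates (limit read from the data, passing the limit was not always enough); inconclusive means both conditions met in only one replicate; inactive means neither replicate meets both conditions.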

Experiment: MRP1 drug-resistance reversers in H69AR cells – cell-based, doxorubicin co-treatment, pilot screen (AID 601)
Settings: H69AR cells + 2 uM doxorubicin, CellTiter-Glo, 72 h; at 10 µM; stronger effect = higher value
For `Cc1ccc(NC(=O)c2cc(-c3ccc(C)o3)nc3ccccc23)nc1`, the differential viability (reversal) was -0.595% (inactive).
With `CCc1cccc(NC(=O)Cn2cc3c(n2)CCCC3)c1` the differential viability (reversal) was 4.52% (inactive).
For `CCN(CC)C(=O)C1CCCN(c2ncnc3c2cnn3-c2ccc(Cl)cc2)C1` (stereo not given), the differential viability (reversal) was 2.38% (inactive).
In the case of `Cc1cccc(NC(=O)CS(=O)(=O)c2cn(C)c3ccccc23)c1`, the differential viability (reversal) is reported as -1.36% (inactive).
For `O=C(CN1C(=O)c2ccccc2S1(=O)=O)NCc1ccccc1Cl`, the differential viability (reversal) was 6.38% (inactive).
For `Cn1cnc2cc(NC(=O)c3ccc(Cl)cc3)ccc21`, the differential viability (reversal) was -2.15% (inactive).
For `COC(=O)c1cn(NC(=O)C2CCCO2)c(=O)c2ccccc12` (stereo not given), the differential viability (reversal) was 4.83% (inactive).
In the case of `O=C(c1ccc(Cl)s1)N1CCN(c2nc3ccccc3s2)CC1`, the differential viability (reversal) is reported as -0.215% (inactive).
For `O=C(Nc1ccc(N2C(=O)C3C4C=CC(C4)C3C2=O)cc1)Nc1nncs1` (stereo not given), the differential viability (reversal) was 2.15% (inactive).
For `CNC(=O)c1ccccc1NC(=O)c1c(O)c2c([nH]c1=O)CCCC2`, the differential viability (reversal) was 8.66% (inactive).
In the case of `COc1ccccc1CNC(=O)CCn1c(=O)[nH]c2ccsc2c1=O`, the differential viability (reversal) is reported as 4.96% (inactive).
With `Cc1ccc(-c2nc3cc(NC(=O)C(C)C)ccc3o2)cc1` the differential viability (reversal) was -1.22% (inactive).
With `COc1ccccc1N1CCN(C(=O)c2cc(C3CC3)on2)CC1` the differential viability (reversal) was -6.73% (inactive).
With `CCCCN(C(=O)c1ccc(Cl)cc1)C1CC2CCC(C1)N2C` (stereo not given) the differential viability (reversal) was 3.96% (inactive).
In the case of `COc1ccc(OC)c2[nH]c(=O)c(CCNC(=O)C(C)C)cc12`, the differential viability (reversal) is reported as -1.89% (inactive).
With `COc1ccccc1S(=O)(=O)Cc1ccc(C(=O)N2CCN(c3ccccn3)CC2)o1` the differential viability (reversal) was 6.81% (inactive).
With `CCC(=O)c1cc(F)c(N2CCN(C(=O)c3ccco3)CC2)cc1C` the differential viability (reversal) was -8.33% (inactive).
For `CC(C)Cc1nnc(NS(=O)(=O)c2ccc(Cl)cc2)s1`, the differential viability (reversal) was -4.72% (inactive).
For `COc1ccc(N2C(=O)CCC(C(=O)N3CCCCC3)C2c2ccc(OC)c(OC)c2)cc1` (stereo not given), the differential viability (reversal) was 2.14% (inactive).
For `Cc1c(C#N)c2ccccc2n1CC(=O)N1CCc2ccccc2C1`, the differential viability (reversal) was 2.7% (inactive).
With `COCCCNC(=O)c1ccc(CS(=O)(=O)c2ccc(OC)cc2)o1` the differential viability (reversal) was 4.5% (inactive).
In the case of `CCCCSc1nc2c(cnn2-c2ccc(F)cc2)c(=O)[nH]1`, the differential viability (reversal) is reported as -10.8% (inactive).
In the case of `COc1ccc2[nH]c(C)c(CCN3C(=O)OC(C)(C)C3(C)O)c2c1` (stereo not given), the differential viability (reversal) is reported as -10.4% (inactive).
With `CCCCOCCCNC(=O)COc1ccccc1` the differential viability (reversal) was -2.32% (inactive).
For `c1ccc(-c2cn3cccnc3n2)cc1`, the differential viability (reversal) was 10.5% (inactive).
For `CCCCn1c(SCC(=O)OCC)nc2c1c(=O)[nH]c(=O)n2C`, the differential viability (reversal) was 0.46% (inactive).
For `O=C(CCn1c(=O)oc2ccccc21)NCc1ccco1`, the differential viability (reversal) was 10% (inactive).
With `CN(C)C(=O)N1CCN(C(=O)c2ccco2)CC1` the differential viability (reversal) was 6.83% (inactive).
With `CC(=O)C1=C(C)Nc2ncnn2C1c1cccc(OCc2ccccc2)c1` (stereo not given) the differential viability (reversal) was -5.64% (inactive).
For `CC1Cc2nc(SCC(=O)N3CCCc4ccccc43)n(C)c(=O)c2S1` (stereo not given), the differential viability (reversal) was 20.9% (inactive).
With `CCOC(=O)N1CCN(C(=O)c2ccc3nc4ccsc4c(=O)n3c2)CC1` the differential viability (reversal) was -1.36% (inactive).
In the case of `CC(C)(C)SCCNC(=O)CN1C(=O)c2ccccc2S1(=O)=O`, the differential viability (reversal) is reported as 8.94% (inactive).
With `COc1cccc(-c2nnc(NC(C)=O)o2)c1` the differential viability (reversal) was 7.19% (inactive).
In the case of `CCCCc1cc(=O)oc2cc(OCC(=O)N(CC)CC)c(Cl)cc12`, the differential viability (reversal) is reported as -17.3% (inactive).
In the case of `CCOC(=O)CCc1c(C)nc2cc(-c3ccc(F)cc3)[nH]n2c1=O`, the differential viability (reversal) is reported as 8.37% (inactive).
In the case of `CN(Cc1ccccc1)S(=O)(=O)c1ccc(S(=O)(=O)N2CCN(CCC#N)CC2)cc1`, the differential viability (reversal) is reported as 15.4% (inactive).
With `Cc1ccc(-n2c3c(cc(C(=O)NCCCN4CCOCC4)c2=O)C(=O)CC(C)(C)C3)cc1` the differential viability (reversal) was -13% (inactive).
For `COc1cc2c(cc1OC)C(c1ccc(C)o1)CC(=O)N2` (stereo not given), the differential viability (reversal) was 9.42% (inactive).
In the case of `O=C(Nc1ccc2c(c1)OCO2)c1ccc(CN2CCOCC2)cc1`, the differential viability (reversal) is reported as 9.03% (inactive).
With `CC1Cn2c(nnc2-c2ccc(F)cc2)S1` (stereo not given) the differential viability (reversal) was -1.42% (inactive).

Same assay, conditions: H69AR cells + 2 uM doxorubicin, CellTiter-Glo, 72 h; measured here: viability with 2 uM doxorubicin; at 10 µM; stronger effect = lower value
For `Cc1ccc(NC(=O)c2cc(-c3ccc(C)o3)nc3ccccc23)nc1`, the viability was 5.45%.
Compound `CCc1cccc(NC(=O)Cn2cc3c(n2)CCCC3)c1` has a viability of 90.3%.
Compound `CCN(CC)C(=O)C1CCCN(c2ncnc3c2cnn3-c2ccc(Cl)cc2)C1` (stereo not given) has a viability of 83.7%.
Compound `Cc1cccc(NC(=O)CS(=O)(=O)c2cn(C)c3ccccc23)c1` has a viability of 92%.
Work on `O=C(CN1C(=O)c2ccccc2S1(=O)=O)NCc1ccccc1Cl` yielded a viability of 82.9%.
Compound `Cn1cnc2cc(NC(=O)c3ccc(Cl)cc3)ccc21` has a viability of 95.2%.
`COC(=O)c1cn(NC(=O)C2CCCO2)c(=O)c2ccccc12` (stereo not given) gave a viability of 91.8%.
Work on `O=C(c1ccc(Cl)s1)N1CCN(c2nc3ccccc3s2)CC1` yielded a viability of 86.1%.
Compound `O=C(Nc1ccc(N2C(=O)C3C4C=CC(C4)C3C2=O)cc1)Nc1nncs1` (stereo not given) has a viability of 85.6%.
Compound `CNC(=O)c1ccccc1NC(=O)c1c(O)c2c([nH]c1=O)CCCC2` has a viability of 99.9%.
For `COc1ccccc1CNC(=O)CCn1c(=O)[nH]c2ccsc2c1=O`, the viability was 88.9%.
With `Cc1ccc(-c2nc3cc(NC(=O)C(C)C)ccc3o2)cc1` the viability was 83.6%.
`COc1ccccc1N1CCN(C(=O)c2cc(C3CC3)on2)CC1` gave a viability of 93.2%.
With `CCCCN(C(=O)c1ccc(Cl)cc1)C1CC2CCC(C1)N2C` (stereo not given) the viability was 81.2%.
`COc1ccc(OC)c2[nH]c(=O)c(CCNC(=O)C(C)C)cc12` showed a viability of 90.5%.
`COc1ccccc1S(=O)(=O)Cc1ccc(C(=O)N2CCN(c3ccccn3)CC2)o1` showed a viability of 82.1%.
In the case of `CCC(=O)c1cc(F)c(N2CCN(C(=O)c3ccco3)CC2)cc1C`, the viability is reported as 96.3%.
`CC(C)Cc1nnc(NS(=O)(=O)c2ccc(Cl)cc2)s1` gave a viability of 94.7%.
`COc1ccc(N2C(=O)CCC(C(=O)N3CCCCC3)C2c2ccc(OC)c(OC)c2)cc1` (stereo not given) gave a viability of 93.2%.
In the case of `Cc1c(C#N)c2ccccc2n1CC(=O)N1CCc2ccccc2C1`, the viability is reported as 92.2%.
Compound `COCCCNC(=O)c1ccc(CS(=O)(=O)c2ccc(OC)cc2)o1` has a viability of 87.1%.
With `CCCCSc1nc2c(cnn2-c2ccc(F)cc2)c(=O)[nH]1` the viability was 84.9%.
Compound `COc1ccc2[nH]c(C)c(CCN3C(=O)OC(C)(C)C3(C)O)c2c1` (stereo not given) has a viability of 91.9%.
With `CCCCOCCCNC(=O)COc1ccccc1` the viability was 96.4%.
Compound `c1ccc(-c2cn3cccnc3n2)cc1` has a viability of 90.4%.
With `CCCCn1c(SCC(=O)OCC)nc2c1c(=O)[nH]c(=O)n2C` the viability was 96.8%.
Work on `O=C(CCn1c(=O)oc2ccccc21)NCc1ccco1` yielded a viability of 81%.
With `CN(C)C(=O)N1CCN(C(=O)c2ccco2)CC1` the viability was 94.6%.
Compound `CC(=O)C1=C(C)Nc2ncnn2C1c1cccc(OCc2ccccc2)c1` (stereo not given) has a viability of 94.2%.
For `CC1Cc2nc(SCC(=O)N3CCCc4ccccc43)n(C)c(=O)c2S1` (stereo not given), the viability was 51.2%.
Work on `CCOC(=O)N1CCN(C(=O)c2ccc3nc4ccsc4c(=O)n3c2)CC1` yielded a viability of 90.8%.
`CC(C)(C)SCCNC(=O)CN1C(=O)c2ccccc2S1(=O)=O` showed a viability of 97.4%.
Work on `COc1cccc(-c2nnc(NC(C)=O)o2)c1` yielded a viability of 91.6%.
`CCCCc1cc(=O)oc2cc(OCC(=O)N(CC)CC)c(Cl)cc12` gave a viability of 96.3%.
Work on `CCOC(=O)CCc1c(C)nc2cc(-c3ccc(F)cc3)[nH]n2c1=O` yielded a viability of 92.2%.
Work on `CN(Cc1ccccc1)S(=O)(=O)c1ccc(S(=O)(=O)N2CCN(CCC#N)CC2)cc1` yielded a viability of 61.8%.
`Cc1ccc(-n2c3c(cc(C(=O)NCCCN4CCOCC4)c2=O)C(=O)CC(C)(C)C3)cc1` showed a viability of 97.9%.
Compound `COc1cc2c(cc1OC)C(c1ccc(C)o1)CC(=O)N2` (stereo not given) has a viability of 80%.
For `O=C(Nc1ccc2c(c1)OCO2)c1ccc(CN2CCOCC2)cc1`, the viability was 88.3%.
With `CC1Cn2c(nnc2-c2ccc(F)cc2)S1` (stereo not given) the viability was 95.2%.
